Records with an inconclusive call do not appear. Where a structure was tested more than once in an assay, its records may differ in their call. Activity calls are given as the source filed them. Rule for the calls, unless noted: active = hit-call score of the fitted dose curve at least 0.9, where 1 is the maximum; inactive = score below 0.9.
Tests used:
[1] = CCTE_Deisenroth_5AR_NBTE_acceptor: CCTE's 5alpha-reductase NanoBRET Target Engagement Assay - Autofluorescence Screen, Deisenroth Lab (AID 2284321); details: actives raise or lower the signal;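 note: compound fluorescence in the acceptor channel under 460 nm excitation flags autofluorescence artifacts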
Outline: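 Chemicals diluted to a nominal 100 uM in DMSO were scanned at 460 nm excitation. Samples were read in three independent runs (n=3). Gain or loss of acceptor signal was fitted relative to DMSO.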

[2] = read-out: Collagen I, COL1A1 (gene 1277); experiment: BSK_hDFCGF_CollagenI: BioMAP Diversity Plus: hDFCGF Assay for Collagen I Biomarker Activity (AID 2284250); details: primary human foreskin fibroblasts
Outline: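 Cells were primary human foreskin fibroblasts treated for 24 h. Collagen I levels were then determined by ELISA and compared against DMSO controls.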

[3] = read-out: Interleukin-8 (IL8), CXCL8 (gene 3576); experiment: BSK_KF3CT_IL8: BioMAP Diversity Plus: KF3CT Assay for Interleukin-8 (IL8) Biomarker Activity (AID 2284254); details: primary human keratinocytes with fibroblasts
Outline: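 ELISA detection of IL-8 from a human skin co-culture, keratinocytes with foreskin fibroblasts, at 24 h following chemical exposure, with gain of signal scored against DMSO controls.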

KRT18 (gene 3875) = experiment: BSK_BE3C_Keratin818: BioMAP Diversity Plus: BE3C Assay for Keratin 818 Biomarker Activity (AID 2284282); details: primary human bronchial epithelial cells
Outline: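 BE3C: human bronchial epithelial primary cells, 24 h exposure, Keratin 8/18 ELISA; DMSO = negative control/baseline; cytotoxicity by parallel SRB stain (0.1% SRB after 10% TCA fixation, 560 nm).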

[4] = target: human Peroxisome Proliferator-activated Receptor alpha (PPARa), PPARA (gene 5465) (UniProt Q07869); experiment: NVS_NR_hPPARa: NovaScreen (NVS) Nuclear Receptor Binding Assay for human Peroxisome Proliferator-activated Receptor alpha (PPARa) (AID 2283359; active = hit-call score of the fitted dose curve at least 0.9, where 1 is the maximum;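 note: activity means loss of TR-FRET signal versus DMSO baseline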)
Outline: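 Cell-free TR-FRET binding assay with extracted PPARα protein, read 1 h after dosing. Primary screen in duplicate at 25 uM, with actives retested in concentration series. Loss of signal versus DMSO.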

[5] = target: Estrogen receptor beta (Homo sapiens) (UniProt Q92731); experiment: OT_ER_ERbERb_1440: Odyssey Thera (OT) 24-hour HEK293T Protein-Complementation Assay for Estrogen Receptor-beta/-beta Homodimer (AID 2283380; active = hit-call score of the fitted dose curve at least 0.9, where 1 is the maximum;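 note: scored as signal increase over DMSO baseline for both agonists and antagonists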)
Outline: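 HEK293T cells stably expressing ER beta LBD (aa 310-547) homodimer fragment-complementation reporter, dosed 24 h. Cells formaldehyde-fixed, Draq5-stained; gain in nuclear (agonist) or nuclear plus cytoplasmic (antagonist) fluorescence versus DMSO read by laser scanning cytometry.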

[6] = target: sheep Cyclooxygenase-1 (Cox1), PTGS1 (gene 443551) (UniProt P05979); experiment: NVS_ENZ_oCOX1: NovaScreen (NVS) Enzymatic Assay for sheep Cyclooxygenase-1 (Cox1) (AID 2283239; active = hit-call score of the fitted dose curve at least 0.9, where 1 is the maximum;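 note: actives reduce cyclooxygenase activity so potencies are for inhibitors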)
Outline: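 Native ovine seminal vesicle protein serves as enzyme source in this biochemical assay. Colorimetric signal is recorded 0.66 h after chemical addition, and decreases versus the DMSO control define activity.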

[7] = CCTE_Shafer_MEA_dev_bursting_electrodes_number: CCTE's Neural Network Formation Assay for Number of Bursting Electrodes, Shafer Lab (AID 2284043; active = hit-call score of the fitted dose curve at least 0.9, where 1 is the maximum)
Outline: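 Primary rat cortical neurons plated on 16-electrode MEA wells, exposed from day 0 with compound renewed at DIV 5 and 9. Electrodes bursting ≥1 burst per 2 min counted on days 5, 7, 9 and 12; trapezoidal AUC across days, fitted for loss versus DMSO.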

[8] = CCTE_Shafer_MEA_dev_mutual_information_norm: CCTE's Neural Network Formation Assay for Mutual Information Normalization, Shafer Lab (AID 2284091)
Outline: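 Primary rat cortical neurons on PEI-coated 48-well MEA plates, 1.5 x 10^5 cells/well, exposed from day 0 through day 12 with re-dosing at DIV 5 and 9. Mutual information between electrodes recorded days 5, 7, 9, 12; trapezoidal AUC, loss-of-signal fit versus DMSO.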

[9] = CCTE_Shafer_MEA_dev_correlation_coefficient_mean: CCTE's Neural Network Formation Assay for Mean Correlation Coefficient, Shafer Lab (AID 2284093)
Outline: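 Extracellular firing from rat cortical networks on 48-well MEAs, DMSO-referenced, negative fitting direction. Compound present from plating to DIV12; mean pairwise correlation per well integrated over DIV5–12 recordings by trapezoidal AUC.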

[10] = IUF_NPC1a_proliferation_area_72hr: Leibniz Research Institute for Environmental Medicine (IUF) 72-hour Neural Progenitor Cell Proliferation Area Assay (NPC1a) (AID 2284208)
Outline: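 Proliferation is scored as sphere area gain in primary human fetal neural progenitors treated for 72 h in EGF/FGF-containing medium. Viability, LDH and BrdU readouts come from the same wells.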

[11] = IUF_NPC1_viability_72hr: Viability Assessment at 72 hours in the Leibniz Research Institute for Environmental Medicine (IUF) Neural Progenitor Cell Proliferation Assay (NPC1) (AID 2284209)
Outline: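 Each well receives one 0.3 mm progenitor sphere from fetal brain cortex; test chemical is added at plating and left three days. Viability comes from alamar blue fluorescence, multiplexed with LDH and BrdU readouts in the same well.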

[12] = TAMU_PeakParms_SingleDonor1434_Chronotropy: Texas A&M University (TAMU) 1.5-hr Human Induced Pluripotent Stem Cell (iPSC)-derived Cardiomyocytes Calcium (Ca+2) Flux Assay for Cardiotoxicity: Chronotropy (changes in peak frequency) (AID 2284217); details: actives raise or lower the signal
Outline: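 Using fluorescent Ca2+ flux, average beats per second are measured in human iPSC-derived cardiomyocytes treated 90 min (0.5% DMSO vehicle, 0.2–100 uM). Non-beating data points are removed; activity is modeled in both directions relative to DMSO controls.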

[13] = IUF_NPC2c_oligodendrocyte_migration_120hr: Leibniz Research Institute for Environmental Medicine (IUF) 120-hour Neural Progenitor Cell Migration Assay for Oligodendrocyte Migration (NPC2c) (AID 2284297);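 note: O4-positive oligodendrocyte migration distance divided by radial glia migration distance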
Outline: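 Primary hNPC spheres migrating on extracellular matrix, exposed five days to a 7-point dilution series with solvent control. Oligodendrocyte migration was scored by high-content imaging of O4 immunostaining and expressed relative to radial glia distance.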

[14] = IUF_NPC2a_radial_glia_migration_120hr: Leibniz Research Institute for Environmental Medicine (IUF) 120-hour Neural Progenitor Cell Migration Assay for Radial Glia Migration (NPC2a) (AID 2284298)
Outline: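 In this multiplexed test, fetal hNPC spheres migrate radially on poly-D-lysine/laminin in N2 medium (37C, 5% CO2, pH 7.2-7.6) under continuous compound exposure over five days. Migration is scored at 120 h from automated Hoechst nuclear imaging.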

[15] = TOX21_PR_BLA_Followup_Agonist_viability: Viability Assessment in the Tox21 HEK293 Progesterone Receptor (PR) Agonism Beta-lactamase Follow-Up Assay (AID 2283935; active = hit-call score of the fitted dose curve at least 0.9, where 1 is the maximum;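 note: cells exposed to compound for 16 hr at 37 °C; signal loss means lower viability so actives are cytotoxic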)
Outline: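 Multiplexed viability counter-screen: ATP-coupled luciferase signal measured after 30 min at room temperature, following 16 hr compound treatment of PR-UAS-bla HEK293T cells grown in charcoal-stripped serum.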

[16] = TOX21_PR_BLA_Followup_Antagonist_viability: Viability Assessment in the Tox21 HEK293 Progesterone Receptor (PR) Antagonism Beta-lactamase Follow-Up Assay (AID 2283936; active = hit-call score of the fitted dose curve at least 0.9, where 1 is the maximum;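 note: hits lower the luminescence signal meaning cytotoxicity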)
Outline: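 PR-UAS-bla HEK293T cells (3,000/well, 2% charcoal-stripped FBS) given compound plus R5020 agonist, 16 h at 37C. CellTiter-Glo added after bla read, 30 min at room temperature; luminescence loss indicates cytotoxicity.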

[17] = TOX21_PR_LUC_Followup_Agonist_viability: Viability Assessment in the Tox21 HEK293 Progesterone Receptor (PR) Agonism Luciferase Follow-Up Assay (AID 2283941; active = hit-call score of the fitted dose curve at least 0.9, where 1 is the maximum;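 note: loss of signal means cytotoxicity so actives lower viability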)
Outline: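 Luminescent ATP quantitation (CellTiter-Glo) serves as the read-out; a drop flags cytotoxic compounds. Cells are HEK293-PR-A-luc grown in 10% charcoal-stripped FBS, plated 3,000/well, and exposed to compound for 16 h.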

[18] = CEETOX_H295R_ESTRADIOL: CeeTox H295R High-throughput Steroidogenesis Assay for Estradiol (AID 2283440); details: actives raise or lower the signal;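 note: estradiol secreted into medium quantified by LC-MS/MS after dansyl derivatisation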
Outline: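 Following OECD 456 with minor changes, H295R cells received 10 uM forskolin for 48 h and then test chemical for 48 h. Hormone output was read by HPLC-MS/MS, with cytotoxic concentrations diluted until MTT viability reached ≥70%.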

[19] = CEETOX_H295R_ESTRONE: CeeTox H295R High-throughput Steroidogenesis Assay for Estrone (AID 2283441); details: actives raise or lower the signal;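 note: estrone secreted into medium measured by LC-MS/MS after dansyl derivatization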
Outline: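 H295R cells; 48 h forskolin (10 uM) prestimulation; 48 h compound exposure, 0.1% DMSO final. Medium estrone: MTBE extraction, dansyl derivatization, HPLC-MS/MS. Bidirectional fit vs DMSO.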

Chain of sheep Cyclooxygenase-1 (Cox1), PTGS1 (gene 443551) (P05979 whole entry, looked up): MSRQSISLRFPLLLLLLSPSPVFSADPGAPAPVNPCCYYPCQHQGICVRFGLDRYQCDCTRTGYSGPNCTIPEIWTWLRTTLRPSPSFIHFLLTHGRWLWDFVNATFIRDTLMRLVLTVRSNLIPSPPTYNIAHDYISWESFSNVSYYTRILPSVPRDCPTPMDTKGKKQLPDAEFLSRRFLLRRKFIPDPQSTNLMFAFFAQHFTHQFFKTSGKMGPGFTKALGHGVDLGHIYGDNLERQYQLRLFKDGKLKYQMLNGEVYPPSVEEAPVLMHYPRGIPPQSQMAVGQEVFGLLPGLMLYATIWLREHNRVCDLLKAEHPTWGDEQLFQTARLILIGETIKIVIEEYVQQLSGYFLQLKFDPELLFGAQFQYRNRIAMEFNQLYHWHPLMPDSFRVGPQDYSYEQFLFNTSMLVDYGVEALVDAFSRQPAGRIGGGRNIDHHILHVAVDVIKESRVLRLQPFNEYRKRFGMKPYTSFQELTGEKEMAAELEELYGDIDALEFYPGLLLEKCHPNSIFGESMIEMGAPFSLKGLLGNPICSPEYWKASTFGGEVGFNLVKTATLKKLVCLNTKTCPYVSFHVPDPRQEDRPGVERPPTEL
Chain of Estrogen receptor beta (Homo sapiens) (Q92731 whole entry, looked up, the tested form may be a part): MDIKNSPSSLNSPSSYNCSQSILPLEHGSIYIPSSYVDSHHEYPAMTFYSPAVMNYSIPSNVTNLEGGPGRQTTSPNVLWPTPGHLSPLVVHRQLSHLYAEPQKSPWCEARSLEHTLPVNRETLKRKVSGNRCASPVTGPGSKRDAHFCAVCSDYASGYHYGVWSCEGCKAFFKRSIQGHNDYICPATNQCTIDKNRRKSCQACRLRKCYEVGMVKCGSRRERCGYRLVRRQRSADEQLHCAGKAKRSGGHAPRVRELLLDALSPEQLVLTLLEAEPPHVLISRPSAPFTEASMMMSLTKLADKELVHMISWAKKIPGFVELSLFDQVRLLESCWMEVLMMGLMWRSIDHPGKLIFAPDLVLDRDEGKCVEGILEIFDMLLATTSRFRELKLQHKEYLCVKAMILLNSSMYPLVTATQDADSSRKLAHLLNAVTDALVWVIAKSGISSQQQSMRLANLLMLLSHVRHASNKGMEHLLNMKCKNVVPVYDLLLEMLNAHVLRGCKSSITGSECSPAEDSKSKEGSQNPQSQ
Chain of human Peroxisome Proliferator-activated Receptor alpha (PPARa), PPARA (gene 5465) (Q07869 whole entry, looked up): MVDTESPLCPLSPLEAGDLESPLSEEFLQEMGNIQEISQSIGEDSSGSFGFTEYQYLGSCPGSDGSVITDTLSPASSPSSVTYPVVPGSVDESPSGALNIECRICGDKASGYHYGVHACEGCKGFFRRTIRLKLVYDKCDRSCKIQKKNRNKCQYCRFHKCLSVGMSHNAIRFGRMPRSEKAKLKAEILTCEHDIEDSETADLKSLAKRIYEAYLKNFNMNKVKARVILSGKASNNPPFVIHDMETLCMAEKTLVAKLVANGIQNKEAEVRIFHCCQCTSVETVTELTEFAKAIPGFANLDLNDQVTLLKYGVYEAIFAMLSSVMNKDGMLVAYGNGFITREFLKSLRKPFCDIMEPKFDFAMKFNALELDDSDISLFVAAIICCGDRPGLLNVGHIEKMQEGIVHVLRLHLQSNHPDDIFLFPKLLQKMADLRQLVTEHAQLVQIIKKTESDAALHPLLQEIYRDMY

C=CC(=O)OCC(CC)CCCC (stereo not given)
outcome [1]: inactive

O=[N+]([O-])O
outcome [2]: inactive | outcome [3]: inactive | outcome (KRT18 (gene 3875)): inactive

[CH3][Sn]([CH3])([Cl])[Cl]
outcome [4]: inactive

CN(C)C(=O)C(c1ccccc1)c1ccccc1
outcome [5]: inactive

N#Cc1cccc(C#N)c1
AC50 [6]: 29.2 µM (active)

Cc1ccc(OP(=O)(Oc2ccc(C)cc2)Oc2ccc(C)cc2)cc1 (tested in a mixture with another compound)
outcome [7]: inactive | outcome [8]: inactive | outcome [9]: inactive | outcome [10]: inactive | outcome [11]: inactive | outcome [12]: inactive | outcome [13]: inactive | outcome [14]: inactive

CC1CCCC1.[C-]#[O+].[C-]#[O+].[C-]#[O+].[Mn]
outcome [7]: inactive | outcome [8]: inactive | outcome [9]: inactive | AC50 [12]: 50 µM (active)

Oc1cc(Cl)ccc1Cl
outcome [1]: inactive

S=c1[nH]c2ccccc2[nH]1
AC50 [6]: 0.984 µM (active)

C[C@]12CC[C@H]3[C@@H](CC[C@@]45O[C@@H]4C(O)=C(C#N)C[C@]35C)[C@@H]1CC[C@@H]2O
outcome [15]: inactive | outcome [16]: inactive | outcome [17]: inactive

COc1ccc(CO)cc1
outcome [2]: inactive | outcome [3]: inactive | outcome (KRT18 (gene 3875)): inactive

CC(C)(C)C(O)C(Oc1ccc(-c2ccccc2)cc1)n1cncn1 (stereo not given)
outcome [18]: inactive | outcome [19]: inactive

C[C@]12CCC(=O)C(O)=C1CC[C@@H]1[C@@H]2CC[C@]2(C)C(=O)CC[C@@H]12
outcome [15]: inactive | outcome [16]: inactive | outcome [17]: inactive

CNC(=N[N+](=O)[O-])NCC1CCOC1 (stereo not given)
outcome [5]: inactive | outcome [8]: inactive | outcome [9]: inactive | outcome [10]: inactive | outcome [11]: inactive | outcome [13]: inactive | outcome [14]: inactive

Oc1ccc(C2(c3ccc(O)cc3)c3ccccc3-c3ccccc32)cc1
AC50 [2]: 0.151 µM (active) | outcome [2]: inactive | AC50 [3]: 8.38 µM (active) | outcome [3]: inactive | AC50 (KRT18 (gene 3875)): 0.15 µM (active) | outcome (KRT18 (gene 3875)): inactive
